Laboratory results as given in the supplement of paper PMC8728848.
Shown is part of a subset that was picked to be rich in the strongest signals.

Legend:
Assay in all cases: glycan array binding signal (z-score within array); higher = stronger binding
Conditions in all cases: glycan notation: IUPAC condensed, linker removed
Fuc(a1-2)Gal(b1-4)GlcNAc = target: Fuc(a1-2)Gal(b1-4)GlcNAc
Procedure, shortened: (§1)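 Columns mapping to the same glycan were averaged after glycan names were converted to IUPAC-condensed notation. The data come from 3228 arrays in the Consortium for Functional Glycomics database, limited to those with an available protein sequence. Binding is reported as a within-array Z-score averaged across arrays of one protein sequence and across linkers.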

[1] = target: Fuc(a1-2)Gal(b1-4)GlcNAc(b1-2)[Fuc(a1-2)Gal(b1-4)GlcNAc(b1-4)]Man(a1-3)[Fuc(a1-2)Gal(b1-4)GlcNAc(b1-2)Man(a1-6)]Man(b1-4)GlcNAc(b1-4)GlcNAc
Procedure, shortened: as §1

[2] = target: Fuc(a1-2)Gal(b1-4)[Fuc(a1-3)]GlcNAc
Procedure, shortened: as §1

[3] = target: Fuc(a1-2)Gal6S(b1-3)GlcNAc
Procedure, shortened: as §1

[4] = target: Fuc(a1-2)[Gal(a1-3)]Gal(b1-3)GlcNAc(b1-6)GalNAc
Procedure, shortened: as §1

[5] = target: Fuc(a1-2)[Gal(a1-4)]Gal(b1-4)GlcNAc
Procedure, shortened: as §1

[6] = target: Fuc(a1-2)[GalNAc(a1-3)]Gal(b1-3)GlcNAc(b1-3)GalNAc
Procedure, shortened: as §1

Fuc(a1-3)GlcNAc = target: Fuc(a1-3)GlcNAc
Procedure, shortened: as §1

Gal(a1-3)Gal(b1-4)GlcNAc = target: Gal(a1-3)Gal(b1-4)GlcNAc
Procedure, shortened: as §1

[7] = target: Gal(a1-3)[Gal(a1-4)]Gal(b1-4)GlcNAc
Procedure, shortened: as §1

Gal(b1-2)Gal = target: Gal(b1-2)Gal
Procedure, shortened: as §1

[8] = target: Gal(b1-3)GlcNAc(b1-3)Gal(b1-4)GlcNAc(b1-6)[Gal(b1-3)GlcNAc(b1-3)]Gal(b1-4)Glc
Procedure, shortened: as §1

[9] = target: Gal(b1-4)GlcNAc(b1-2)Man(a1-3)Man(b1-4)GlcNAc(b1-4)GlcNAc
Procedure, shortened: as §1

[10] = target: Gal(b1-4)GlcNAc(b1-2)[Gal(b1-4)GlcNAc(b1-4)]Man(a1-3)[GlcNAc(b1-4)][Gal(b1-4)GlcNAc(b1-2)[Gal(b1-4)GlcNAc(b1-6)]Man(a1-6)]Man(b1-4)GlcNAc(b1-4)GlcNAc
Procedure, shortened: as §1

[11] = target: Gal(b1-4)GlcNAc(b1-3)Gal(b1-4)GlcNAc(b1-2)Man(a1-3)[Gal(b1-4)GlcNAc(b1-3)Gal(b1-4)GlcNAc(b1-2)Man(a1-6)]Man(b1-4)GlcNAc(b1-4)GlcNAc
Procedure, shortened: as §1

[12] = target: Gal(b1-4)GlcNAc(b1-3)Gal(b1-4)GlcNAc(b1-3)GalNAc
Procedure, shortened: as §1

[13] = target: Gal(b1-4)GlcNAc(b1-3)Gal(b1-4)GlcNAc(b1-3)[Gal(b1-4)GlcNAc(b1-3)Gal(b1-4)GlcNAc(b1-6)]GalNAc
Procedure, shortened: as §1

Gal(b1-6)Gal = target: Gal(b1-6)Gal
Procedure, shortened: as §1

Gal3S(b1-4)Glc = target: Gal3S(b1-4)Glc
Procedure, shortened: as §1

Gal3S(b1-4)GlcNAc = target: Gal3S(b1-4)GlcNAc
Procedure, shortened: as §1

[14] = target: Gal3S(b1-4)[Fuc(a1-3)]Glc6S
Procedure, shortened: as §1

Gal3S4S(b1-4)GlcNAc = target: Gal3S4S(b1-4)GlcNAc
Procedure, shortened: as §1

Gal6S(b1-4)GlcNAc = target: Gal6S(b1-4)GlcNAc
Procedure, shortened: as §1

[15] = target: GalNAc(b1-3)Gal(a1-6)Gal(b1-4)Glc
Procedure, shortened: as §1

[16] = target: GalNAc(b1-4)GlcNAc(b1-2)Man
Procedure, shortened: as §1

[17] = target: Glc(a1-4)Glc(a1-4)Glc(a1-4)Glc
Procedure, shortened: as §1

[18] = target: GlcNAc(a1-4)Gal(b1-4)GlcNAc(b1-3)Gal(b1-4)[Fuc(a1-3)]GlcNAc(b1-3)Gal(b1-4)[Fuc(a1-3)]GlcNAc
Procedure, shortened: as §1

[19] = target: GlcNAc(b1-3)Gal(b1-4)GlcNAc(b1-2)[GlcNAc(b1-3)Gal(b1-4)GlcNAc(b1-6)]Man(a1-6)[GlcNAc(b1-3)Gal(b1-4)GlcNAc(b1-2)Man(a1-3)]Man(b1-4)GlcNAc(b1-4)GlcNAc
Procedure, shortened: as §1

[20] = target: GlcNAc(b1-3)Gal(b1-4)GlcNAc(b1-3)Gal(b1-4)GlcNAc(b1-2)Man(a1-3)[GlcNAc(b1-3)Gal(b1-4)GlcNAc(b1-3)Gal(b1-4)GlcNAc(b1-2)Man(a1-6)]Man(b1-4)GlcNAc(b1-4)GlcNAc
Procedure, shortened: as §1

[21] = target: GlcNAc(b1-3)Gal(b1-4)GlcNAc(b1-3)[GlcNAc(b1-3)Gal(b1-4)GlcNAc(b1-3)]GalNAc
Procedure, shortened: as §1

[22] = target: GlcNAc(b1-4)GlcNAc(b1-4)GlcNAc(b1-4)GlcNAc(b1-4)GlcNAc
Procedure, shortened: as §1

Kdn(a2-6)Gal(b1-4)GlcNAc = target: Kdn(a2-6)Gal(b1-4)GlcNAc
Procedure, shortened: as §1

[23] = target: Man(a1-2)Man(a1-3)[Man(a1-6)]Man(a1-6)[Man(a1-2)Man(a1-3)]Man(b1-4)GlcNAc(b1-4)GlcNAc
Procedure, shortened: as §1

[24] = target: Man(a1-3)[Man(a1-6)]Man(a1-6)[Man(a1-3)]Man
Procedure, shortened: as §1

[25] = target: Neu5Ac(a2-3)Gal(b1-3)GalNAc(b1-4)[Neu5Ac(a2-3)]Gal(b1-4)Glc
Procedure, shortened: as §1

[26] = target: Neu5Ac(a2-3)Gal(b1-3)GlcNAc(b1-2)Man
Procedure, shortened: as §1

[27] = target: Neu5Ac(a2-3)Gal(b1-4)GlcNAc(b1-2)Man
Procedure, shortened: as §1

[28] = target: Neu5Ac(a2-3)Gal(b1-4)GlcNAc(b1-2)Man(a1-3)[Neu5Ac(a2-3)Gal(b1-4)GlcNAc(b1-2)Man(a1-6)]Man(b1-4)GlcNAc(b1-4)[Fuc(a1-6)]GlcNAc
Procedure, shortened: as §1

[29] = target: Neu5Ac(a2-3)Gal(b1-4)GlcNAc(b1-2)[Neu5Ac(a2-3)Gal(b1-4)GlcNAc(b1-4)]Man(a1-3)[GlcNAc(b1-4)][Neu5Ac(a2-3)Gal(b1-4)GlcNAc(b1-2)[Neu5Ac(a2-3)Gal(b1-4)GlcNAc(b1-6)]Man(a1-6)]Man(b1-4)GlcNAc(b1-4)GlcNAc
Procedure, shortened: as §1

[30] = target: Neu5Ac(a2-3)Gal(b1-4)GlcNAc(b1-3)Gal(b1-4)GlcNAc(b1-3)Gal(b1-4)GlcNAc(b1-2)Man(a1-3)[Neu5Ac(a2-3)Gal(b1-4)GlcNAc(b1-3)Gal(b1-4)GlcNAc(b1-3)Gal(b1-4)GlcNAc(b1-2)Man(a1-6)]GalNAc
Procedure, shortened: as §1

[31] = target: Neu5Ac(a2-3)Gal(b1-4)GlcNAc(b1-3)Gal(b1-4)GlcNAc(b1-3)[Neu5Ac(a2-3)Gal(b1-4)GlcNAc(b1-3)Gal(b1-4)GlcNAc(b1-6)]GalNAc
Procedure, shortened: as §1

[32] = target: Neu5Ac(a2-3)Gal(b1-4)[Fuc(a1-3)]GlcNAc(b1-2)Man
Procedure, shortened: as §1

[33] = target: Neu5Ac(a2-3)Gal(b1-4)[Fuc(a1-3)]GlcNAc(b1-3)GalNAc
Procedure, shortened: as §1

[34] = target: Neu5Ac(a2-3)[GalNAc(b1-4)]Gal(b1-4)Glc
Procedure, shortened: as §1

Neu5Ac(a2-6)Gal = target: Neu5Ac(a2-6)Gal
Procedure, shortened: as §1

[35] = target: Neu5Ac(a2-6)Gal(b1-4)GlcNAc(b1-2)Man
Procedure, shortened: as §1

[36] = target: Neu5Ac(a2-6)Gal(b1-4)GlcNAc(b1-2)Man(a1-3)Man(b1-4)GlcNAc(b1-4)GlcNAc
Procedure, shortened: as §1

[37] = target: Neu5Ac(a2-6)Gal(b1-4)GlcNAc(b1-2)Man(a1-6)[GlcNAc(b1-2)Man(a1-3)]Man(b1-4)GlcNAc(b1-4)GlcNAc
Procedure, shortened: as §1

[38] = target: Neu5Ac(a2-6)Gal(b1-4)GlcNAc(b1-3)Gal(b1-3)GlcNAc
Procedure, shortened: as §1

[39] = target: Neu5Ac(a2-6)Gal(b1-4)GlcNAc(b1-3)Gal(b1-4)GlcNAc(b1-3)Gal(b1-4)GlcNAc(b1-2)Man(a1-3)[Neu5Ac(a2-6)Gal(b1-4)GlcNAc(b1-3)Gal(b1-4)GlcNAc(b1-3)Gal(b1-4)GlcNAc(b1-2)Man(a1-6)]GalNAc
Procedure, shortened: as §1

[40] = target: Neu5Ac(a2-6)Gal(b1-4)GlcNAc(b1-3)Gal(b1-4)GlcNAc(b1-3)[Neu5Ac(a2-6)Gal(b1-4)GlcNAc(b1-3)Gal(b1-4)GlcNAc(b1-6)]GalNAc
Procedure, shortened: as §1

Neu5Ac(a2-8)Neu5Ac = target: Neu5Ac(a2-8)Neu5Ac
Procedure, shortened: as §1

[41] = target: Neu5Ac(a2-8)Neu5Ac(a2-3)[GalNAc(b1-4)]Gal(b1-4)Glc
Procedure, shortened: as §1

[42] = target: Neu5Ac9Ac(a2-3)Gal(b1-4)GlcNAc
Procedure, shortened: as §1

Neu5Gc(a2-6)GalNAc = target: Neu5Gc(a2-6)GalNAc
Procedure, shortened: as §1

[43] = target: Neu5Gc(b2-6)Gal(b1-4)GlcNAc
Procedure, shortened: as §1

B1: HA-00510 (Pseudomonas aeruginosa), Q02V39_PSEAB (protein)
chain: GVPIVNIATPNGAGLSNNHFRDYNVGANGLILNNATGKTQGTQLGGIILGNPNLKGQAAQVILNQVTGGNRSTLAGYTEVAGQSARVIVANPHGITCQGCGFINTPRATLTTGKPIMDGQRLERFQVDGGDIVVEGAELNVGNLEQFDLITRSAKLNAKLYAKNLNIVTGRNDVQADSLQATPRAADGSEKPQLAIDSSALGGMYAGAIRLVGTEQGVGVKLAGDMAASGGDIRIDASGKLSLAQASSQGDLKIAAQAVELNGKTYAGGSAEIRSAEELVNRQS
glycan array binding signal (z-score) (Fuc(a1-2)Gal(b1-4)GlcNAc): 0.548 | glycan array binding signal (z-score) [1]: 1.8 | glycan array binding signal (z-score) [2]: -0.457 | glycan array binding signal (z-score) [3]: -1.39 | glycan array binding signal (z-score) [4]: -0.268 | glycan array binding signal (z-score) [5]: 0.219 | glycan array binding signal (z-score) [6]: 2.45 | glycan array binding signal (z-score) (Fuc(a1-3)GlcNAc): 0.219 | glycan array binding signal (z-score) (Gal(a1-3)Gal(b1-4)GlcNAc): 0.209 | glycan array binding signal (z-score) [7]: 0.326 | glycan array binding signal (z-score) (Gal(b1-2)Gal): -0.657 | glycan array binding signal (z-score) [8]: 0.121 | glycan array binding signal (z-score) [9]: -0.221 | glycan array binding signal (z-score) [10]: 0.347 | glycan array binding signal (z-score) [11]: 6.41 | glycan array binding signal (z-score) [12]: 3.26 | glycan array binding signal (z-score) [13]: 3.88 | glycan array binding signal (z-score) (Gal(b1-6)Gal): -0.435 | glycan array binding signal (z-score) (Gal3S(b1-4)Glc): 0.114 | glycan array binding signal (z-score) (Gal3S(b1-4)GlcNAc): -0.217 | glycan array binding signal (z-score) [14]: 0.258 | glycan array binding signal (z-score) (Gal3S4S(b1-4)GlcNAc): -0.526 | glycan array binding signal (z-score) (Gal6S(b1-4)GlcNAc): -0.516 | glycan array binding signal (z-score) [15]: -0.551 | glycan array binding signal (z-score) [16]: -1.01 | glycan array binding signal (z-score) [17]: 0.18 | glycan array binding signal (z-score) [18]: 0.682 | glycan array binding signal (z-score) [19]: 0.061 | glycan array binding signal (z-score) [20]: 4.3 | glycan array binding signal (z-score) [21]: -0.255 | glycan array binding signal (z-score) [22]: 0.345 | glycan array binding signal (z-score) (Kdn(a2-6)Gal(b1-4)GlcNAc): -0.045 | glycan array binding signal (z-score) [23]: -0.534 | glycan array binding signal (z-score) [24]: -0.502 | glycan array binding signal (z-score) [25]: 0.112 | glycan array binding signal (z-score) [26]: -0.852 | glycan array binding signal (z-score) [27]: 1.18 | glycan array binding signal (z-score) [28]: 0.601 | glycan array binding signal (z-score) [29]: 0.048 | glycan array binding signal (z-score) [30]: 3.77 | glycan array binding signal (z-score) [31]: -0.447 | glycan array binding signal (z-score) [32]: -1.16 | glycan array binding signal (z-score) [33]: 2.86 | glycan array binding signal (z-score) [34]: -0.269 | glycan array binding signal (z-score) (Neu5Ac(a2-6)Gal): 0.437 | glycan array binding signal (z-score) [35]: 2.52 | glycan array binding signal (z-score) [36]: -0.14 | glycan array binding signal (z-score) [37]: -0.425 | glycan array binding signal (z-score) [38]: 2.34 | glycan array binding signal (z-score) [39]: 3.69 | glycan array binding signal (z-score) [40]: 2.75 | glycan array binding signal (z-score) (Neu5Ac(a2-8)Neu5Ac): 0.611 | glycan array binding signal (z-score) [41]: -0.094 | glycan array binding signal (z-score) [42]: 0.419 | glycan array binding signal (z-score) (Neu5Gc(a2-6)GalNAc): -0.059 | glycan array binding signal (z-score) [43]: -0.019
